Test results taken from PubChem BioAssay (NCATS).
Results filed as inconclusive are left out. The source made the active and inactive calls. Unless noted, the call rests on the fitted dose curve; in most records, active means well fitted curve in either direction with a large enough effect (not every such curve was filed as active); inconclusive means small, poorly fitted or top-dose-only effect, or another doubt; inactive means flat fitted curve, though single readings scatter.

What was measured:
[1] = molecular target: Lysosomal acid glucosylceramidase (Homo sapiens) (UniProt P04062); assay: Glucocerebrosidase-p2 (AID 348; in the data active means potency below about 10 µM; further: potency means the concentration at half of the fitted maximal effect); conditions: purified GBA, blue fluorogenic substrate, 40 min
How it was run: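 Normal human glucocerebrosidase (0.2 nM) with blue fluorogenic substrate (80 uM final) in citrate/phosphate pH 5.9 with 10mM sodium taurocholate, 0.01% tween-20; 40 min RT, NaOH/glycine stop; fluorescence Ex 365/Em 440; AC50 from a titration from 0.6 nM upwards.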

[2] = AP1 Signaling Pathway (AID 357); conditions: ME-180 AP-1-bla reporter, EGF-induced, beta-lactamase ratio, 5 h; at 7.69 µM (top of the series) unless noted;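 further: ME-180 reporter cells stimulated with EGF at its EC50 level; on the % scale 0 is the no-effect control and ±100 the full control effect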
How it was run: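 Beta-lactamase reporter under AP-1 response element, ME-180 background. Stimulus: EC50 EGF. Compound exposure 5 h, 37 °C. Detection: CCF4, 2.5 h RT, 460/530 nm. Values: AC50 from titration.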

[3] = molecular target: Cytochrome P450 1A2 (Homo sapiens) (UniProt P05177); assay: p450-cyp1a2 (AID 410; calls by dose curve; further: potency means the concentration at half of the fitted maximal effect;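 on activity change, negative = inhibition: -100% = full effect of reference inhibitor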); conditions: recombinant CYP1A2, luciferin-ME demethylation, luminescence; series mostly up to 57 µM
How it was run: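 20nM CYP1A2, 100uM Luciferin-ME (=Km), 100mM KPO4; cpd 10 min RT; +NADPH regen, 60 min RT; stop/detect 20 min; luminescence. Normalized to furafylline 57 uM = full inhibition.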

[4] = NFAT Signaling Pathway (AID 444); conditions: Jurkat NFAT-bla M1, carbachol, beta-lactamase ratio, 5 h; at 7.69 µM (top of the series) unless noted;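 further: carbachol stimulus at about its EC50 of 1 µM final; on the % scale 0 is the no-effect control and ±100 the full control effect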
How it was run: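 Jurkat cells with NFAT-driven β-lactamase reporter and co-expressed M1 receptor, stimulated with carbachol (final 1 uM, ~EC50), compound titration, 5 h at 37 °C. CCF4 loaded 1 h at RT; 460/530 nm ratio gave %activity and AC50.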

[5] = Stat Signaling Pathway (AID 446); conditions: ME-180 (cervical carcinoma) SIE beta-lactamase reporter, IL-6 stimulated, 5 h; at 7.69 µM (top of the series) unless noted;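 further: ME-180 cervical cancer cells given 40 pM IL-6 alongside compound; SIE-controlled beta-lactamase reporter measured as 460/530 nm FRET emission ratio; on the % scale 0 is the no-effect control and ±100 the full control effect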
How it was run: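 FRET read-out (405 nm excitation, 460/530 nm emission) of a beta-lactamase reporter under a STAT-inducible element in ME-180 cervical carcinoma cells. Cells with compound receive 40 pM IL-6 for 5 h. Values are normalised to AC90 stimulation and AC90 JAK-inhibitor controls.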

[6] = molecular target: Glucocorticoid receptor (Homo sapiens) (UniProt P04150); assay: GR-EFC Redistribution (AID 451; calls by dose curve; further: potency means the concentration at half of the fitted maximal effect); conditions: CHO-K1 GR-EFC translocation, beta-gal luminescence, 2 h
How it was run: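 CHO-K1 cells expressing nuclear EA and GR-ED fragments of b-gal; compounds titrated up to 46 uM final, 2 h at 37 C. GR nuclear translocation read as complemented b-gal luminescence after 1 h RT detection.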

[7] = molecular target: Mitogen-activated protein kinase 10 (Mus musculus) (UniProt Q61831); assay: JNK3 AlphaScreen Assay (AID 530); conditions: JNK3 lysate, c-Jun phosphorylation; series mostly up to 57.1 µM;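 further: kinase came from lysate of stimulated human HepG2 cells; signal reports phosphorylation of biotinylated GST-cJun 1-79 at Ser73 with 10 µM ATP; on the % scale 0 is the no-effect control and ±100 the full control effect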
How it was run: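 HepG2 lysate (IL-1b/TNFa pre-activated) + biotin-GST-cJun 1-79 + anti-pSer73 cJun; cpd titration, 15 min RT; ATP 10 uM start; Tris pH 7.6, MgCl2, DTT, vanadate; beads in EDTA buffer; AlphaScreen.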

[8] = molecular target: 3',5'-cyclic-AMP phosphodiesterase 4B (Homo sapiens) (UniProt Q07343); assay: qHTS Assay for Inhibitors of PDE-IV (AID 607; active means well fitted activation curve with a large enough effect in the main read-out, with a control signal flat, not every such curve was filed as active; further: % of control where 0% means no effect); conditions: HEK293 ACTOne CNG channel cells, membrane potential fluorescence; series mostly up to 22.9 µM
How it was run: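 Cell-based read-out of cAMP via a modified cyclic nucleotide-gated channel and membrane potential dye (535/590 nm) in HEK293 cells expressing PDE4 endogenously. Compounds tested up to 22.9 uM final; 100 uM RO 20-1724 reference.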

[9] = qHTS Assay for Lipid Storage Modulators (AID 1519; calls by dose curve); conditions: Drosophila S3 cells, BODIPY lipid droplet/cell ratio, laser cytometry, cells loaded with oleic acid; for activity change, negative = inhibition: at 57.5 µM (top of the series)
How it was run: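 Cells seeded at 5,000 per well were treated with compounds over a concentration series and loaded with oleic acid (400 uM, as added). Lipid droplet fluorescence (488 nm excitation, 500-530 nm channel) was read by laser-scanning cytometry and normalized to 20 uM Triacsin C.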

[10] = Primary qHTS for small molecule stabilizers of the endoplasmic reticulum resident proteome: Secreted ER Calcium Modulated Protein (SERCaMP) assay (AID 1508630; active means well fitted inhibition curve with a large enough effect; further: on the % scale 0 is the no-effect control and ±100 the full control effect); conditions: SH-SY5Y GLuc-SERCaMP (Gaussia luciferase released on ER calcium loss) secretion, thapsigargin, luminescence; series mostly up to 38.4 µM
How it was run: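 The SH-SY5Y reporter protocol was run at 3 concentrations up to 38.3 uM (primary) or 11 concentrations (follow-up): 16 h compound, 100 nM thapsigargin for 4 h, then extracellular luciferase luminescence.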

[11] = molecular target: Cytochrome P450 2C9 (Homo sapiens) (UniProt P11712); assay: qHTS Assay for Inhibitors and Substrates of Cytochrome P450 2C9 (AID 883; active means well fitted inhibition curve with a large enough effect; further: on the % scale 0 is the no-effect control and ±100 the full control effect; nearly all actives have a fitted effect of over 60% in size); conditions: recombinant CYP2C9, luciferin-H luminescence, 60 min; series mostly up to 57.1 µM
How it was run: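 Human CYP2C9 (10nM) with Luciferin-H at 100uM (its KM) in 25mM KPO4; compound preincubated 10 min at 37C, then NADPH regeneration for 60 min at 37C. Luciferin read by luminescence after detection reagent; normalized to 57uM sulphaphenazole as full inhibition.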

[12] = measured here: cell count channel max response
[13] = measured here: lipid channel max response

Sequence of 3',5'-cyclic-AMP phosphodiesterase 4B (Homo sapiens) (Q07343 whole entry, looked up): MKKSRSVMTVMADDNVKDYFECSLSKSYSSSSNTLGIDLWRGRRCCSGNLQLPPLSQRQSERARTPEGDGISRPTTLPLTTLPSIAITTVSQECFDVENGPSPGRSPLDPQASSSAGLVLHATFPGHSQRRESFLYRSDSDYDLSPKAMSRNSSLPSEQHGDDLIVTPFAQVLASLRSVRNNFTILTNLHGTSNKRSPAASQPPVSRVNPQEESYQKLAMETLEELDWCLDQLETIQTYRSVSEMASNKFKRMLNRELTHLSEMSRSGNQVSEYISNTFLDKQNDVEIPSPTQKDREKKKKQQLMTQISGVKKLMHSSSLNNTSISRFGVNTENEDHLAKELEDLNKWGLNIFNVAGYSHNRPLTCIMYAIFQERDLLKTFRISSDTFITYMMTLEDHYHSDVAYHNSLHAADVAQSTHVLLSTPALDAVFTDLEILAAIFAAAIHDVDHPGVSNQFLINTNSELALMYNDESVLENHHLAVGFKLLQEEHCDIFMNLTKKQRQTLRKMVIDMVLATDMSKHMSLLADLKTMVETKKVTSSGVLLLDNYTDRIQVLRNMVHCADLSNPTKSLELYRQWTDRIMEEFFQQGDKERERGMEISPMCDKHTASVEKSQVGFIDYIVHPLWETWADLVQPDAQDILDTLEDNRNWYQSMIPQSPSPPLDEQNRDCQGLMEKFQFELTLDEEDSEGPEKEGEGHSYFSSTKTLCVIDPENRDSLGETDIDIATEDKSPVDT
Sequence of Lysosomal acid glucosylceramidase (Homo sapiens) (P04062 whole entry, looked up): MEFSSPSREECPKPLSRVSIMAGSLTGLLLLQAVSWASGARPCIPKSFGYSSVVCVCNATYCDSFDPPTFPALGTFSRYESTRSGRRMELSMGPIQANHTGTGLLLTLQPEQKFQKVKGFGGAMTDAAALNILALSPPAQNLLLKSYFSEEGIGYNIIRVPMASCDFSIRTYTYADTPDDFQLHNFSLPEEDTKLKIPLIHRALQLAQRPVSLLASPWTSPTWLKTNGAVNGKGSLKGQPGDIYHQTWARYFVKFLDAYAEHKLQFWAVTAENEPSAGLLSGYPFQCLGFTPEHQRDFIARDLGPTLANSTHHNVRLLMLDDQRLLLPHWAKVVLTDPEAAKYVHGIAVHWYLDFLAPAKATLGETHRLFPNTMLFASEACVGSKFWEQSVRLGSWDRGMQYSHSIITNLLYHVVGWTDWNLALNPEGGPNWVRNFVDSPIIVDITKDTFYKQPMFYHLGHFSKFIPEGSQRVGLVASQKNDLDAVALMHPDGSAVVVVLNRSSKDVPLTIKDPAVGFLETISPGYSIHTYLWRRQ
Sequence of Cytochrome P450 1A2 (Homo sapiens) (P05177 whole entry, looked up): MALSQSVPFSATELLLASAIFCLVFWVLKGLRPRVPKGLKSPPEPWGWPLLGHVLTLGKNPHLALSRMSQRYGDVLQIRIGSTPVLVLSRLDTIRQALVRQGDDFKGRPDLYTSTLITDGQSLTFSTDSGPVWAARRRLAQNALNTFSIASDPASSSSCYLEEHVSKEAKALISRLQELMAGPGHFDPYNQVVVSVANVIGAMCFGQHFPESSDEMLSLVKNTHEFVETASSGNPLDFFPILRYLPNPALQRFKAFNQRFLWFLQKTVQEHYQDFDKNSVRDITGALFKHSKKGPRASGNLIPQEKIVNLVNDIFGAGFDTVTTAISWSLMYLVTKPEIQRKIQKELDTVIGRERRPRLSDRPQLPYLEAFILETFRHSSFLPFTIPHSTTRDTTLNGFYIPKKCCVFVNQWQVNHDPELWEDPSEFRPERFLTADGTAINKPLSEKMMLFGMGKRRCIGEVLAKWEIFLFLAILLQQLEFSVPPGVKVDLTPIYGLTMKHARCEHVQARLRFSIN
Sequence of Glucocorticoid receptor (Homo sapiens) (P04150 whole entry, looked up, the tested form may be a part): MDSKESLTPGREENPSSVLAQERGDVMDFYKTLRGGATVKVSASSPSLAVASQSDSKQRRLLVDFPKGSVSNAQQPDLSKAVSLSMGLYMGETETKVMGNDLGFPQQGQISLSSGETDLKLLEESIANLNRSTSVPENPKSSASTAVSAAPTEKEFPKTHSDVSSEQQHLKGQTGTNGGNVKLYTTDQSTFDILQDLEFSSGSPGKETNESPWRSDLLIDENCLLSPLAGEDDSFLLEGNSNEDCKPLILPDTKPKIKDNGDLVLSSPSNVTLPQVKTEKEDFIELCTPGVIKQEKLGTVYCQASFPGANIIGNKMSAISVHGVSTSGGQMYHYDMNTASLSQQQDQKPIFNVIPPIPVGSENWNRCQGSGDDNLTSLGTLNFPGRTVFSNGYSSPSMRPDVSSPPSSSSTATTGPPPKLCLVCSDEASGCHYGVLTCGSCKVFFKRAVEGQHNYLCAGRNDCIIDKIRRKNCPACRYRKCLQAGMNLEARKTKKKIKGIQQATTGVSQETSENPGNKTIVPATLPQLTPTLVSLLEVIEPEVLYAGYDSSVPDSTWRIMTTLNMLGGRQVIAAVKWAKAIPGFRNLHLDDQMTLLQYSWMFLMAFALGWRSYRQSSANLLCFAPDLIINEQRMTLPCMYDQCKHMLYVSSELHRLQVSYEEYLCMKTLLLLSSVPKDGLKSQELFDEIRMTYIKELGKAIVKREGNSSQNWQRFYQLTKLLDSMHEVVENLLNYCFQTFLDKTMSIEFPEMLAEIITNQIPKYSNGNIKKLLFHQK
Sequence of Cytochrome P450 2C9 (Homo sapiens) (P11712 whole entry, looked up): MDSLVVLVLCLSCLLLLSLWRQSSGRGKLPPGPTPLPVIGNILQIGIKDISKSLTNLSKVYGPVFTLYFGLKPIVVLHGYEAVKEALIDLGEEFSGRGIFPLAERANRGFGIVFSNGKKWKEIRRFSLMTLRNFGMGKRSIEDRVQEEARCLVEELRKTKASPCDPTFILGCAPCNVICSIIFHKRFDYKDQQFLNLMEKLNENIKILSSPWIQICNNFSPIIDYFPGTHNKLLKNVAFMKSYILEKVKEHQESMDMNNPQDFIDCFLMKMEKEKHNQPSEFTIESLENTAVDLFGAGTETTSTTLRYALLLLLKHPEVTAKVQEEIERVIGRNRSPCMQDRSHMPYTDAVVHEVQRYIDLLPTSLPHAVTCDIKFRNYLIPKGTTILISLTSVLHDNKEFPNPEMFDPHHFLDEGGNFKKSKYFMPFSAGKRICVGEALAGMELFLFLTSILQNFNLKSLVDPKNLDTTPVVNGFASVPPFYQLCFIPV

COc1ccc(NC(=O)N2CC3(CCN(C(=O)c4ccco4)CC3)C2)cc1
8.8%: max response [9, 13]
0.813%: max response [9, 12]
inactive: Potency [1] > 11.4 µM | activity change, negative = inhibition [2] -4.09% | Potency [3] | activity change, negative = inhibition [4] 3.69% | activity, negative = inhibition [5] -3.56% | Potency [6] > 46 µM | outcome [7] | Potency [8] | activity change, negative = inhibition [9] 5.26% | Potency [10]

CS(=O)(=O)N1CCC[C@@]2(CCN(C(=O)Nc3ccccc3)C2)C1
16.4%: max response [9, 12]
17.6%: max response [9, 13]
inactive: Potency [1] > 11.4 µM | activity change, negative = inhibition [2] -1.88% | Potency [3] | activity change, negative = inhibition [4] 17.3% | activity, negative = inhibition [5] -10.3% | Potency [6] > 46 µM | outcome [7] | Potency [8] | activity change, negative = inhibition [9] 0.904% | Potency [10]

O=C(Nc1cccc(F)c1)N1CCC2(CC1)CCN(C(=O)c1csnn1)CC2
12.6%: max response [9, 12]
inactive: Potency [1] > 11.4 µM | activity change, negative = inhibition [2] -8.39% | Potency [3] | activity change, negative = inhibition [4] 26.3% | activity, negative = inhibition [5] -9.77% | Potency [6] > 46 µM | outcome [7] | Potency [8] | activity change, negative = inhibition [9] 5.59% | Potency [10]
21.6%: max response [9, 13]

CC(C)NC(=O)N1CCC2(CC1)CCN(S(C)(=O)=O)CC2
inactive: Potency [1] > 11.4 µM | activity change, negative = inhibition [2] -12.4% | Potency [3] | activity change, negative = inhibition [4] 6.9% | activity, negative = inhibition [5] 4.06% | Potency [6] > 46 µM | outcome [7] | Potency [8] | activity change, negative = inhibition [9] -0.0632% | Potency [10]
6.33%: max response [9, 12]
5.94%: max response [9, 13]

CC(C)NC(=O)N1CC[C@@]2(CCCN(C(=O)c3cccn3C)C2)C1
-17.7%: max response [9, 12]
-8.74%: max response [9, 13]
inactive: Potency [1] > 11.4 µM | activity change, negative = inhibition [2] 12.3% | Potency [3] | activity change, negative = inhibition [4] -8.88% | activity, negative = inhibition [5] -1.46% | Potency [6] > 46 µM | outcome [7] | Potency [8] | activity change, negative = inhibition [9] 3.5% | Potency [10]

CC(=O)N1CCC2(CC1)CN(c1ccncc1)C2
inactive: Potency [1] > 11.4 µM | activity change, negative = inhibition [2] -4.3% | Potency [3] | activity change, negative = inhibition [4] 0.609% | activity, negative = inhibition [5] 0.403% | Potency [6] > 46 µM | outcome [7] | Potency [8] | Potency [11] | activity change, negative = inhibition [9] 2.66% | Potency [10]
16.2%: max response [9, 13]
11.6%: max response [9, 12]

COc1ccc(NC(=O)N2CC3(CCN(C(=O)c4c(C)noc4C)CC3)C2)cc1
14.2%: max response [9, 13]
inactive: Potency [1] > 11.4 µM | activity change, negative = inhibition [2] 4.05% | Potency [3] | activity change, negative = inhibition [4] 15.1% | activity, negative = inhibition [5] -8.69% | Potency [6] > 46 µM | outcome [7] | Potency [8] | activity change, negative = inhibition [9] 4.67% | Potency [10]
5.82%: max response [9, 12]

O=C(c1ccco1)N1CCC2(CC1)CCN(c1ccccc1)CC2
29.9%: max response [9, 13]
23.3%: max response [9, 12]
inactive: Potency [1] > 11.4 µM | activity change, negative = inhibition [2] 2.89% | Potency [3] | activity change, negative = inhibition [4] -1.84% | activity, negative = inhibition [5] -6.6% | Potency [6] > 46 µM | outcome [7] | Potency [8] | activity change, negative = inhibition [9] 1.71% | Potency [10]

COCC(=O)N1CCC2(CCCN(C(=O)Nc3cccc(F)c3)C2)CC1
4.52%: max response [9, 12]
14.2%: max response [9, 13]
inactive: Potency [1] > 11.4 µM | activity change, negative = inhibition [2] -4.55% | Potency [3] | activity change, negative = inhibition [4] 3.84% | activity, negative = inhibition [5] -4.68% | Potency [6] > 46 µM | outcome [7] | Potency [8] | activity change, negative = inhibition [9] 7.2% | Potency [10]

CC(C)CN1CCC2(CC1)CCN(C(=O)c1csnn1)CC2
-1.99%: max response [9, 13]
-3.14%: max response [9, 12]
inactive: Potency [1] > 11.4 µM | activity change, negative = inhibition [2] -3.75% | Potency [3] | activity change, negative = inhibition [4] -21.7% | activity, negative = inhibition [5] -16.4% | Potency [6] > 46 µM | outcome [7] | Potency [8] | activity change, negative = inhibition [9] -1.92% | Potency [10]

CS(=O)(=O)N1CCC2(CCN(C(=O)Nc3cccc(F)c3)CC2)CC1
4.7%: max response [9, 12]
inactive: Potency [1] > 11.4 µM | activity change, negative = inhibition [2] -2.81% | Potency [3] | activity change, negative = inhibition [4] 8.92% | activity, negative = inhibition [5] -6.54% | Potency [6] > 46 µM | outcome [7] | Potency [8] | activity change, negative = inhibition [9] 4.55% | Potency [10]
11.5%: max response [9, 13]

O=C(c1csnn1)N1CCC[C@@]2(CCN(c3ncccn3)C2)C1
inactive: Potency [1] > 11.4 µM | activity change, negative = inhibition [2] -0.372% | activity change, negative = inhibition [4] 8.43% | activity, negative = inhibition [5] 1.56% | Potency [6] > 46 µM | outcome [7] | Potency [8] | activity change, negative = inhibition [9] 7.22% | Potency [10]
8.99%: max response [9, 12]
21.1%: max response [9, 13]
active: Potency [3] 12.6 µM

CS(=O)(=O)N1CCC2(CC1)CN(C(=O)Nc1ccccc1)C2
6.27%: max response [9, 12]
inactive: Potency [1] > 11.4 µM | activity change, negative = inhibition [2] -5.74% | Potency [3] | activity change, negative = inhibition [4] 11.2% | activity, negative = inhibition [5] 8.65% | Potency [6] > 46 µM | outcome [7] | Potency [8] | activity change, negative = inhibition [9] 4.59% | Potency [10]
16.7%: max response [9, 13]

Cn1cccc1C(=O)N1CCC2(CC1)CN(C(=O)Nc1ccccc1)C2
8.17%: max response [9, 12]
14.5%: max response [9, 13]
inactive: Potency [1] > 11.4 µM | activity change, negative = inhibition [2] -4.26% | Potency [3] | activity change, negative = inhibition [4] 8.61% | activity, negative = inhibition [5] -5.03% | Potency [6] > 46 µM | outcome [7] | Potency [8] | activity change, negative = inhibition [9] 5.97% | Potency [10]

COc1ccc(NC(=O)N2CC3(CCN(C(=O)c4cccn4C)CC3)C2)cc1
8.75%: max response [9, 12]
21.6%: max response [9, 13]
inactive: Potency [1] > 11.4 µM | activity change, negative = inhibition [2] -10.5% | Potency [3] | activity change, negative = inhibition [4] 14.9% | activity, negative = inhibition [5] -11.3% | Potency [6] > 46 µM | outcome [7] | Potency [8] | activity change, negative = inhibition [9] 6.73% | Potency [10]
